Sampled rows, rich in hits. Any-hit rate of the full collection: about 2.7%.
FAS TE block = FAS thioesterase (human) inhibition; P49327; recombinant FAS-TE, OMFH fluorogenic substrate, fluorescence endpoint; inhibition, % at 15 µM; actives 0.67% (n = 360,000); AID 602261;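 active means compounds whose normalised, plate-corrected inhibition of enzyme fluorescence in the single-dose primary screen is 50% or more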;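 further: 0% = DMSO with enzyme and 100% = substrate without enzyme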
KLK7 zymogen act = activates the human kallikrein-7 zymogen; P49862; purified proKLK7, EDANS-DABCYL substrate fluorescence; 100% is mature enzyme control, 0% vehicle; activation, % at 7 µM; actives 0.9% (n = 370,000); AID 652039;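 active means activation above the mean of all tested compounds plus 3 SD, computed per campaign excluding outliers beyond control limits, cut at about 13% in these data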
Target sequence (P49862 whole entry, looked up): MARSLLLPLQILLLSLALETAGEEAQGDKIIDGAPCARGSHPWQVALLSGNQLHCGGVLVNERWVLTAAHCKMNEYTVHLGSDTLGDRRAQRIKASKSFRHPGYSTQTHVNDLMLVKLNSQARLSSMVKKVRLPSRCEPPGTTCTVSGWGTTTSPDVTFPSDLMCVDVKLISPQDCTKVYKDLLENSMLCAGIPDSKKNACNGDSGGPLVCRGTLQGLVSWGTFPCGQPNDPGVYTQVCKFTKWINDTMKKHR
PfG6PD inh = PfG6PD (Plasmodium falciparum) enzyme inhibition; PfGluPho enzyme, NADPH resazurin-diaphorase fluorescence; actives 0.78% (n = 350,000); AID 504690; inhibition, % at 20 µM;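 active means inhibition reaching at least a set limit at 20 µM in the primary screen, cut at about 59% in these data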;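 further: 0% = DMSO wells with substrate and 100% = DMSO wells lacking glucose-6-phosphate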
Neddyl block = inhibitors of human cullin neddylation | P61081+Q13564 | TR-FRET cullin neddylation, biochemical | calls only at 25 µM | actives 0.58% (n = 360,000); in the data active means inhibition above about 36%
FAS-TE conf = FAS thioesterase (human) inhibition, confirmation | AID 624325 | shares compounds with FAS TE block | recombinant FAS-TE, OMFH fluorogenic substrate, fluorescence | inhibition, % at 15 µM | actives 45% (n = 2,300);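 active means compounds inhibiting the enzyme by at least 50% at 15 µM in any one of the replicates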;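 further: 0% = enzyme with DMSO only and 100% = wells lacking enzyme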
Neddyl conf = confirmation of human cullin neddylation inhibitors | actives 13% (n = 1,800) | shares compounds with Neddyl block | TR-FRET cullin neddylation biochemical assay | calls only at 25 µM; in the data active means inhibition above about 40%;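 further: neddylation substrate is the cullin 1 ring ligase complex with SKP2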
proKLK7 act conf = proKLK7 activation, confirmation; shares compounds with KLK7 zymogen act; purified proKLK7, EDANS-DABCYL substrate fluorescence; scaled: vehicle 0, mature enzyme 100; activation, % at 7 µM; actives 68% (n = 3,200);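 active means activation, as change over the incubation, above the mean of all tested compounds plus 3 SD, cut at about 13% in these data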
EDANS interfere = optically interferes with EDANS-DABCYL signal, flagging KLK7 hits; actives 80% (n = 3,200); activation, % at 7 µM; shares compounds with KLK7 zymogen act; EDANS-DABCYL substrate fluorescence interference, no enzyme, 4 h; solvent 0%, active enzyme control 100%;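 active means activation above the all-compound mean plus 3 SD, ignoring values outside control-based bounds, cut at about 4.8% in these data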;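 further: value is the 4 h activation minus the activation read at time zero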
EDANS interf = EDANS fluorescence interference in dose response, no enzyme | shares compounds with KLK7 zymogen act | EDANS-DABCYL peptide fluorescence interference | EC50, µM | actives 20% (n = 250);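 active means compounds that raise the fluorescence signal in this interference counterscreen, with EC50 at or below 10 µM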;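 further: intact quenched peptide substrate alone read at 355 nm excitation and 520 nm emission; signal is fluorescence gain from T0 to T4 after four hours at room temperature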
Starred values were filed as active, the others as inactive; i = inactive; nt = not tested or not shown; + = active, no number.

SMILES	FAS TE block	KLK7 zymogen act	PfG6PD inh	Neddyl block	others
COc1ccc2ccccc2c1C=Nn1c(-c2cc(-c3ccccc3)n[nH]2)n[nH]c1=S	nt	3	nt	nt
CCCCCc1nc2sc3c(c2c(=O)n1NC(=O)c1ccc([N+](=O)[O-])cc1)CC(C)(C)OC3	78*	0	-20	i	FAS-TE conf=63*
C[C@H](O)[C@@H]1CN2CCc3c([nH]c4c(-c5ccc6c(c5)OCO6)cccc34)[C@@H]2C[C@@H]1N(C)C(=O)Nc1ccccc1	nt	1	nt	nt
COc1cccc(C2c3c(C)nn(-c4ccc([N+](=O)[O-])cc4)c3N=C3C(=O)Nc4ccccc4N32)c1 (stereo unspecified)	72*	0	14	i	FAS-TE conf=-1
CCN(CC)CCNc1c2c(c(C#N)c3nc4ccccc4n13)CCCC2	1	11	-14	nt
CCOCCCn1c(=NC(=O)c2ccco2)c(C(=O)OCC)cc2c(=O)n3cccc(C)c3nc21	67*	39*	5	nt	FAS-TE conf=2;proKLK7 act conf=23*;EDANS interfere=9.2*;EDANS interf=i
Cc1ccc(-n2nc(C)c3c(C)cc(=O)[nH]c32)cc1	-6	2	0	+	Neddyl conf=i
Cc1ccc(S(=O)(=O)Oc2ccccc2-c2ccccc2)cc1	30	0	44	i
CN(C)/C=N/c1nc2nccc(-c3ccccn3)n2n1	-8	12	10	nt
Cc1ccccc1Nc1nc(-c2ccccc2)c(C(=O)Nc2cccnc2)s1	22	3	49	i
CCc1nc2c(OCc3ccc(Cl)cc3)cccn2c1N(C=O)Cc1ccc(OC)cc1	54*	1	nt	i	FAS-TE conf=62*
Cc1ccc2c(c1)COc1c3ccc(C(=O)NCC4CC4)cc3nn1-2	8	-3	7	+	Neddyl conf=+
COc1ccc2nc(/N=C(\N)NC(=O)N3c4ccccc4Sc4ccccc43)nc(C)c2c1	14	8	-5	i
Nc1c2c(nc3ccccc13)N(c1ccccc1)CC2	-2	70*	3	i	proKLK7 act conf=20*;EDANS interfere=21*
Cc1nc(-c2cccs2)sc1C(=O)NN	-6	-6	2	i
Cc1nn(-c2ccccc2)c(Cl)c1/C=N/Nc1nc2ccccc2[nH]1	-2	0	17	i
CCOC(=O)c1cc2c(=O)n3ccccc3nc2n(Cc2ccco2)c1=NC(=O)c1ccc(OC)cc1	64*	13*	8	nt	FAS-TE conf=47*;proKLK7 act conf=105*;EDANS interfere=104*
Cc1ccc(C2CCC3(CCC(=O)N3CCOC(=O)Nc3ccc(F)cc3)CC2)cc1 (stereo unspecified)	nt	0	nt	nt
CC(C)(C)NC(=O)CC1C[C@H](C(=O)N2CCOCC2)[C@@]2(CCC3CCCC3)c3[nH]c4ccccc4c3CCN2C1=O (stereo partly specified)	81*	0	-1	i	FAS-TE conf=76*
CC(=O)Nc1ccc(NC(=O)c2cc(=O)c3ccccc3o2)cc1	-1	1	18	i
CC(=O)CC[C@@H]1CC[C@]2(CCCN(S(=O)(=O)C3CCCCC3)C2)O1	nt	0	nt	nt
O=c1cc(CCl)[nH]c2nc3ccccc3n12	-3	-70	22	+	Neddyl conf=i
CCOC(=O)Cn1cc(CN2CCS(=O)(=O)N(Cc3ccc(OC)cc3)C(C(=O)OC)C2)nn1 (stereo unspecified)	nt	0	nt	nt
COc1ccccc1N1CCN(C(c2cccs2)C(C)NC(=O)c2ccncc2)CC1 (stereo unspecified)	-4	296*	-1	i	proKLK7 act conf=0;EDANS interfere=1
O=C(/C=C/c1cccc([N+](=O)[O-])c1)c1ccc([N+](=O)[O-])o1	4	1	98*	i
SMILES	FAS TE block	KLK7 zymogen act	PfG6PD inh	Neddyl block	others
CCCCOc1ccc(S(=O)(=O)N2CCN(c3ccc(N4CCN(CC)CC4)nn3)CC2)cc1	60*	-2	-9	+	FAS-TE conf=29;Neddyl conf=i
CCNC(=O)C1(C)CCCN1C(=O)c1cc(C)on1 (stereo unspecified)	-6	1	nt	i
Cn1c(=O)cc(OCC(=O)N2CCN(c3ccccc3Cl)CC2)c2ccccc21	nt	0	nt	nt
CC(C)CC[n+]1ccn(-c2nc3ccccc3nc2[N-]S(=O)(=O)c2ccc(Cl)cc2)c1	-1	-5	3	+	Neddyl conf=i
Cc1ccc(O)c(C(CC(=O)NC(C)C)c2ccccc2)c1 (stereo unspecified)	-6	0	-12	i
CC(C)CCSc1nc(N)c(C#N)cc1C#N	65*	-11	3	i	FAS-TE conf=9
Cc1c(Cl)c(=O)oc2cc(OCC(=O)N3CCCC(C)C3)ccc12 (stereo unspecified)	64*	45*	-4	nt	FAS-TE conf=63*;proKLK7 act conf=70*;EDANS interfere=69*
N#Cc1nc(-c2ccco2)oc1NCCN1CCOCC1	-7	1	2	+	Neddyl conf=i
Cc1nc2sc(C(=O)NC3CC3)c(N)c2c(C)c1Cl	nt	4	nt	nt
O=C(Cn1nnc(-c2ccccc2)n1)N/N=C/c1cc([N+](=O)[O-])ccc1O	-10	-1	-44	i
O=C(CN1C(=O)C2C3C=CC(C3)C2C1=O)OCC(=O)c1ccc(Cl)cc1 (stereo unspecified)	-5	0	8	i
CCOC(=O)CC[C@@]1(C(=O)OCC)C[C@@H](CC(=O)NCc2cccs2)C(=O)N2CCCC=C21	nt	0	nt	nt
CC(C)C(=O)N1CC[C@H]2[C@H](CCCN2Cc2ccc(F)cc2)C1	nt	0	nt	nt
O=C(CSc1nnc(-c2ccc(Cl)cc2)n1-c1ccccc1)NN=Cc1c[nH]c2ccccc12	nt	0	nt	nt
COc1ccc(Cn2c(C)nc3ccc([N+](=O)[O-])cc3c2=O)cc1	70*	-1	-8	i	FAS-TE conf=48*
CCc1ccc(S(=O)(=O)Nc2c(NC3CCCCC3)c3ccccc3oc2=O)cc1	12	nt	14	+	Neddyl conf=+
CC(C)CNc1cccc2c1S(=O)(=O)N(Cc1cn(Cc3cccc(C(F)(F)F)c3)nn1)Cc1ccccc1O2	nt	-9	nt	nt
Cc1cc(C)cc(OC(C)CCN2CCC(C(O)(c3ccccc3)c3ccccc3)CC2)c1 (stereo unspecified)	nt	0	nt	nt
Nn1c(SCC(=O)Nc2nccs2)nnc1-c1cc(-c2ccc(Cl)cc2)n[nH]1	nt	0	nt	nt
CCCC(=O)N(C1CC(C)C(C#N)(C#N)C1(C#N)C#N)N(C)C (stereo unspecified)	62*	-1	13	+	FAS-TE conf=68*
COc1cccc(CNc2nc3cc(-c4cccc(Cl)c4)sc3c(=O)n2C)c1	9	-1	nt	i
Sc1ccccc1N=Cc1cccs1	4	-11	29	i
COc1cc(/C=N/NS(=O)(=O)c2ccc(C)c([N+](=O)[O-])c2)cc([N+](=O)[O-])c1O	-2	-1	-10	i
